Test in all cases: NCI-60 one-dose screen, 48 h (100 = growth as untreated, 0 = no growth, -100 = all killed)
Holding throughout (settings): 10 µM unless noted

The subject of test [1] is SK-MEL-2 melanoma.
In test [2] the test system is EKVX NSCLC.
The test system of test [3] is SN12C renal.
In test [4] the test system is UO-31 renal.
The subject of test [5] is TK-10 renal.
Test [6] deals with ACHN renal.
For test [7], the system named is CAKI-1 renal.
Test [8] has as its system A498 renal.
In test [9] the test system is CCRF-CEM leukemia.
Test [10] relates to MOLT-4 leukemia.

The panel holds about 83,000 compounds, 20% with a hit somewhere; the sample as a whole holds those more often.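 The endpoint reported here, percent growth, reads 100 for growth as untreated, 0 for no net growth and -100 for all cells dead.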 Values without a mark were called inactive. The source made the active and inactive calls. The calls were made as follows: active = growth percent below 10; inactive = the rest.

For 26 compounds, growth results are on record in PubChem BioAssay (NCI).

With `N#C/C(=C\c1ccc(-c2ccc(Br)cc2)o1)c1nc(-c2ccco2)cs1`, the growth in test [1] is 103%; in test [2], 41.6%; in test [3], 92.3%; in [4] it was 74.7%; in test [5], 38.7%; in [6], 95.8%. Moreover, the growth in test [7] is 88.8%; in [8], 101%; in [9] it was 89.9%; in test [10] it was 94.2%.

With `CC(C)(C)c1ccc(OCCCCCCCN2CCNCC2)cc1`, the growth is 103% in test [1]; 70% in test [2]; 58.8% in test [3]; 33.3% in [4]; 105% in test [5]; 13.6% in [6]. Besides, the growth was 44.8% in test [7], 79.9% in [8], 17.8% in test [9] and 0.604% (active) in [10].

As to `N#CCCCCCn1c2ccccc2c2c3c(c4c5ccccc5n(CCCCCC#N)c4c21)C(=O)N(O)C3=O`, the growth is 85% in test [1]; 95% in test [2]; 79.8% in test [3]; 58.2% in [4]; 95.3% in test [5]; 83.8% in test [6]. Further, the growth was 0.852% (active) in test [7], 107% in test [8], 74.5% in test [9] and 73.8% in [10].

`CCc1nnc(NC(=O)c2ccoc2COc2ccccc2)s1`: the growth in test [1] is 54.3%; in [2] it was 58.2%; in [3], 55.7%; in test [4] it was 60.7%; in test [5], 108%; in [6], 64.8%. The growth in test [7] was 41.9%; in test [8], 59.2%; in [9], 39.3%; in [10], 25.3%.

`CCCCC/C(=C\c1ccccc1)C1OC(C)C(C)O1` (stereo not given): the growth is 83.5% in test [1]; 103% in [2]; 97.2% in [3]; 101% in test [4]; 91% in [5]; 101% in test [6]. The growth in [7] is 93.6%; in test [8], 105%; in test [9] it was 97.2%; in [10], 110%.

As to `Cc1cc2nc3c4cc([N+](=O)[O-])cc([N+](=O)[O-])c4n(CCN(C)C)c3nc2cc1C`, the growth in test [1] was 108%; in [2], 82.7%; in test [3], 59.7%; in [4], 40.4%; in test [5], 117%; in test [6], 35.5%. For the same compound, the growth in test [7] was 49.6%; in test [8], 97%; in [9], 63.1%; in [10], 31.3%.

Take `O=C1/C(=C\c2ccco2)SC(=S)N1CCc1ccc(O)cc1`: the growth in test [1] was 104%; in test [2], 91.1%; in test [3] it was 91.6%; in [4], 54%; in test [5], 130%; in [6] it was 96%. Besides, the growth is 83.4% in test [7], 97.1% in [8], 44.8% in test [9] and 82.2% in test [10].

Turning to `C(=C\c1c[nH]c2ccccc12)/c1ccc2ccccc2n1`, the growth in test [1] is 86.5%; in test [2] it was 70.8%; in test [3], 51.4%; in test [4], 23.6%; in [5], 114%; in [6] it was 89.9%. Moreover, the growth in [7] is 60.7%; in test [8], 120%; in test [9] it was 14.9%; in [10], 12.4%.

Consider `Nc1ccc(Cl)cn1`, for which the growth in [1] is 107%; in [2], 97.4%; in [3], 107%; in test [4], 86.7%; in test [5] it was 106%; in [6] it was 109%. Further, the growth in [7] is 90.5%; in [8] it was 96.4%; in [9], 107%; in [10] it was 102%.

`COC(=O)[C@]12CC[C@@H](C)[C@H](C)[C@@H]1C1=CC[C@@H]3[C@@](C)(CC#N)C4=C(C[C@@]3(C)[C@]1(C)CC2)OC[C@]4(C)C=O`: the growth in test [1] was -40.2% (active); in test [2], -11.8% (active); in test [3], 1.64% (active); in test [4] it was 6.25% (active); in test [5], 3.82% (active); in [6], 7.19% (active). The growth in test [7] was 9.24% (active); in test [8], -91.7% (active); in test [9] it was 1.66% (active); in [10], 2.4% (active).

On to `CC1(c2ccccc2)OC1C(=O)O` (stereo not given), for which the growth in [1] is 107%; in [2] it was 107%; in test [3], 106%; in test [4], 84.5%; in [5] it was 102%; in [6] it was 102%. In addition, the growth was 94% in [7], 109% in test [8], 101% in test [9] and 101% in test [10].

With `COc1ccccc1CNc1nc(N)nc2[nH]c3ccc(O)cc3c12`, the growth is 15.8% in test [1]; 90.4% in test [2]; 55.3% in test [3]; 59.6% in test [4]; 68.6% in test [5]; 68.5% in test [6]. The growth in test [7] was 80.5%; in test [8], 28%; in [9] it was 44%; in test [10], 22.4%.

In the case of `Cc1ccc(-c2ccc(/C=C(\C#N)c3nc(-c4ccco4)cs3)o2)cc1`, the growth was 104% in test [1]; 52.1% in test [2]; 97.1% in test [3]; 79% in test [4]; 69.9% in test [5]; 98.6% in test [6]. The growth in test [7] was 94.5%; in [8] it was 106%; in [9] it was 79.1%; in test [10], 94.6%.

Regarding `COc1cc2c(cc1-c1c(C)noc1C)ncc1nc(C3CCC(F)(F)CC3)n([C@@H](C)COC(F)F)c12`, the growth in [1] was 71.4%; in [2], 43.4%; in test [3], 58.5%; in test [4], 3.65% (active); in test [5], 27.1%; in test [6] it was 36.5%. Moreover, the growth in test [7] was 24.3%; in [8], -12.5% (active); in test [9], 50.8%; in test [10] it was 41.4%.

As for `CC(C)=CCC[C@](C)(O)[C@H]1CC[C@]2(C)[C@@H]1CC[C@@H]1[C@@]3(C)C/C(=C/c4cccc([N+](=O)[O-])c4)C(=O)C(C)(C)[C@@H]3CC[C@]12C`, the growth was 115% in [1]; 92.6% in test [2]; 81.1% in test [3]; 69.3% in test [4]; 128% in test [5]; 98.9% in [6]. Besides, the growth is 51.9% in test [7], 92.6% in [8], 76.3% in test [9] and 67.5% in test [10].

For `C[C@]12CC[C@@H]3c4ccc(O)cc4CC[C@H]3[C@@H]1C[C@H](O)[C@@H]2O`, the growth in test [1] was 104%; in test [2] it was 67.4%; in [3], 94.9%; in test [4], 78.2%; in test [5] it was 100%; in test [6], 93.7%. The growth in test [7] was 90.5%; in [8], 92.6%; in test [9] it was 103%; in [10] it was 109%.

On to `Nc1c2c(nc3ccc(Cl)cc13)CC(c1ccc(O)cc1)CC2=O` (stereo not given), for which the growth was 61.3% in test [1]; 29.8% in [2]; 58.7% in [3]; 60% in [4]; 81.5% in [5]; 49.4% in test [6]. Also, the growth in test [7] is 48.3%; in test [8] it was 86.5%; in test [9], 43.4%; in [10], 46.9%.

For the compound `CC(=O)OC[C@]12CC[C@@H](/C(C)=N/O)[C@@H]1[C@H]1CC[C@@H]3[C@@]4(C)CCCNC(C)(C)[C@@H]4CC[C@@]3(C)[C@]1(C)CC2`, the growth is 94.5% in [1]; 84.6% in test [2]; 75.3% in test [3]; 61.2% in [4]; 82.4% in test [5]; 88% in test [6]. Further, the growth was 36.7% in test [7], 59.3% in [8], 52.1% in test [9] and 35.6% in test [10].

For the compound `Cc1csc(-c2ccc3c(c2)COC3(CCCN(C)C)c2ccc(F)cc2)c1` (stereo not given), the growth in [1] is 25.8%; in [2], 72.2%; in test [3], 62.7%; in test [4], 44.7%; in [5], 55%; in test [6] it was 63.6%. Moreover, the growth in test [7] was 27.7%; in test [8], 86.2%; in test [9], 11.3%; in test [10], -17.4% (active).

Regarding `O=C(/C=C\c1ccc2c(c1)OCO2)/C=C/c1ccc2c(c1)OCO2`, the growth in test [1] was 127%; in test [2], 82.4%; in test [3], 86.5%; in [4] it was 76.3%; in [5], 96.1%; in [6], 88.3%. For the same compound, the growth in test [7] was 89.2%; in test [8], 126%; in test [9], 31.4%; in [10] it was 35.2%.

Turning to `CN(C)c1ccc(C(=O)c2ccc(N(C)C)c(N)c2)cc1N`, the growth in test [1] was 61.6%; in test [2] it was 50.9%; in [3], 49.7%; in test [4] it was 64.9%; in [5] it was 67.3%; in [6] it was 50.5%. In addition, the growth is 41% in test [7], 25% in test [8], 36.4% in [9] and 24.4% in [10].

As to `COc1cccc(-c2nn(-c3ccccc3)cc2-c2ccnc(NCCNS(=O)(=O)c3ccc(Cl)cc3)c2)c1`, the growth in test [1] was 13.4%; in test [2], 32.1%; in test [3], 33.9%; in test [4] it was 15.8%; in test [5] it was 41.5%; in [6], 26.6%. Besides, the growth in [7] is 32.2%; in test [8], 45.9%; in [9], 15.3%; in [10], 1.18% (active).

For the compound `CC1(C)CC[C@]2(C(=O)Nc3ccccn3)CC[C@]3(C)C(=CC[C@@H]4[C@@]5(C)C/C(=C/c6ccncc6)C(=O)C(C)(C)[C@@H]5CC[C@]43C)[C@@H]2C1`, the growth was 63.3% in [1]; 39.3% in test [2]; 34.4% in test [3]; 36.9% in [4]; 77.4% in test [5]; -11.9% (active) in test [6]. Moreover, the growth in test [7] is 40.4%; in [8], -17.2% (active); in [9] it was 25.4%; in test [10], 11.6%.

In the case of `O=[N+]([O-])c1ccc(N/N=C(\C(=N/Nc2ccc([N+](=O)[O-])cc2[N+](=O)[O-])c2ccccc2)c2ccccc2)c([N+](=O)[O-])c1`, the growth in [1] was 95.9%; in test [2], 108%; in test [3], 97.5%; in [4], 86.4%; in test [5] it was -1.75% (active); in [6], 95.7%. In addition, the growth was 81.1% in test [7], 103% in [8], 58.4% in test [9] and 92.2% in test [10].

On to `O=S(=O)(NCCCNc1cc(-c2cn(-c3ccccc3)nc2-c2cccc(O)c2)ccn1)c1ccc(F)cc1`, for which the growth is 44.7% in [1]; 51.2% in [2]; 47.3% in [3]; 21.9% in [4]; 50.6% in test [5]; 32.8% in [6]. Besides, the growth is 41.4% in test [7], 34.3% in test [8], 19.4% in [9] and 18.8% in [10].

As to `Nc1c(C(=O)Nc2cccc3ccccc23)sc2nc3c(cc12)CCCC3`, the growth is 51.5% in [1]; 66.4% in [2]; 34.3% in test [3]; 42% in [4]; 60.6% in test [5]; 44.7% in test [6]. The growth was 44.9% in test [7], 0.0449% (active) in test [8], 16.6% in test [9] and 20.7% in [10].
